Screening results (PubChem)
CYP2C19 inh: blockers of cytochrome P450 2C19 activity – biochemical, luminescence, ADME assay, primary screen; P33261; CYP2C19 Supersomes, luciferin-H EGE luminescence, 30 min; inhibition, % at 5 µM; hit rate 21% among 96,000; AID 778, 2007;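 active = CYP2C19 inhibition above a set limit at 5 µM in the primary screen, cut at about 50% in these data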;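 also: plate controls were negative control wells for no effect and 2.5 mM tranylcypromine positive control for full effect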
CYP2C9 inhib: blockers of cytochrome P450 2C9 activity – biochemical, luminescence, ADME assay, primary screen. P11712. CYP2C9 Supersomes, luciferin-H conversion. inhibition, % at 5 µM. hit rate 20% among 96,000;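 active = blocking of liver enzyme CYP2C9 beyond about 50% at 5 µM, limit read from the data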
CYP2C9 activ: human CYP2C9 activators, primary screen, biochemical, luminescence; Cytochrome P450 2C9 (Homo sapiens), P11712; recombinant CYP2C9, luciferin-H conversion; active compounds read high; factor 1 = untreated enzyme, 0 = blocked; activation factor at 5 µM; hit rate 1.4% among 96,000; AID 1024, 2008;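 active = activation factor of 2 or more for CYP2C9 at a 5 µM dose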;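 also: 0 = sulfaphenazole-blocked wells and 1 = vehicle-only wells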
Cav32 inh: Cav3.2 calcium influx blockers – cell-based, Fluo-4 calcium fluorescence, FDSS, MLSMR library, primary screen | B-score at 10 µM | Voltage-dependent T-type calcium channel subunit alpha-1H (Homo sapiens), O95180 | hit rate 4% among 100,000 | AID 449739, 2010 | Cav3.2-expressing cells; active compounds read low;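 active = single-dose well whose peak fluorescence ratio is a statistical outlier from its plate by either plate-standardised score or position-corrected B-score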
Target sequence (O95180 whole entry, looked up): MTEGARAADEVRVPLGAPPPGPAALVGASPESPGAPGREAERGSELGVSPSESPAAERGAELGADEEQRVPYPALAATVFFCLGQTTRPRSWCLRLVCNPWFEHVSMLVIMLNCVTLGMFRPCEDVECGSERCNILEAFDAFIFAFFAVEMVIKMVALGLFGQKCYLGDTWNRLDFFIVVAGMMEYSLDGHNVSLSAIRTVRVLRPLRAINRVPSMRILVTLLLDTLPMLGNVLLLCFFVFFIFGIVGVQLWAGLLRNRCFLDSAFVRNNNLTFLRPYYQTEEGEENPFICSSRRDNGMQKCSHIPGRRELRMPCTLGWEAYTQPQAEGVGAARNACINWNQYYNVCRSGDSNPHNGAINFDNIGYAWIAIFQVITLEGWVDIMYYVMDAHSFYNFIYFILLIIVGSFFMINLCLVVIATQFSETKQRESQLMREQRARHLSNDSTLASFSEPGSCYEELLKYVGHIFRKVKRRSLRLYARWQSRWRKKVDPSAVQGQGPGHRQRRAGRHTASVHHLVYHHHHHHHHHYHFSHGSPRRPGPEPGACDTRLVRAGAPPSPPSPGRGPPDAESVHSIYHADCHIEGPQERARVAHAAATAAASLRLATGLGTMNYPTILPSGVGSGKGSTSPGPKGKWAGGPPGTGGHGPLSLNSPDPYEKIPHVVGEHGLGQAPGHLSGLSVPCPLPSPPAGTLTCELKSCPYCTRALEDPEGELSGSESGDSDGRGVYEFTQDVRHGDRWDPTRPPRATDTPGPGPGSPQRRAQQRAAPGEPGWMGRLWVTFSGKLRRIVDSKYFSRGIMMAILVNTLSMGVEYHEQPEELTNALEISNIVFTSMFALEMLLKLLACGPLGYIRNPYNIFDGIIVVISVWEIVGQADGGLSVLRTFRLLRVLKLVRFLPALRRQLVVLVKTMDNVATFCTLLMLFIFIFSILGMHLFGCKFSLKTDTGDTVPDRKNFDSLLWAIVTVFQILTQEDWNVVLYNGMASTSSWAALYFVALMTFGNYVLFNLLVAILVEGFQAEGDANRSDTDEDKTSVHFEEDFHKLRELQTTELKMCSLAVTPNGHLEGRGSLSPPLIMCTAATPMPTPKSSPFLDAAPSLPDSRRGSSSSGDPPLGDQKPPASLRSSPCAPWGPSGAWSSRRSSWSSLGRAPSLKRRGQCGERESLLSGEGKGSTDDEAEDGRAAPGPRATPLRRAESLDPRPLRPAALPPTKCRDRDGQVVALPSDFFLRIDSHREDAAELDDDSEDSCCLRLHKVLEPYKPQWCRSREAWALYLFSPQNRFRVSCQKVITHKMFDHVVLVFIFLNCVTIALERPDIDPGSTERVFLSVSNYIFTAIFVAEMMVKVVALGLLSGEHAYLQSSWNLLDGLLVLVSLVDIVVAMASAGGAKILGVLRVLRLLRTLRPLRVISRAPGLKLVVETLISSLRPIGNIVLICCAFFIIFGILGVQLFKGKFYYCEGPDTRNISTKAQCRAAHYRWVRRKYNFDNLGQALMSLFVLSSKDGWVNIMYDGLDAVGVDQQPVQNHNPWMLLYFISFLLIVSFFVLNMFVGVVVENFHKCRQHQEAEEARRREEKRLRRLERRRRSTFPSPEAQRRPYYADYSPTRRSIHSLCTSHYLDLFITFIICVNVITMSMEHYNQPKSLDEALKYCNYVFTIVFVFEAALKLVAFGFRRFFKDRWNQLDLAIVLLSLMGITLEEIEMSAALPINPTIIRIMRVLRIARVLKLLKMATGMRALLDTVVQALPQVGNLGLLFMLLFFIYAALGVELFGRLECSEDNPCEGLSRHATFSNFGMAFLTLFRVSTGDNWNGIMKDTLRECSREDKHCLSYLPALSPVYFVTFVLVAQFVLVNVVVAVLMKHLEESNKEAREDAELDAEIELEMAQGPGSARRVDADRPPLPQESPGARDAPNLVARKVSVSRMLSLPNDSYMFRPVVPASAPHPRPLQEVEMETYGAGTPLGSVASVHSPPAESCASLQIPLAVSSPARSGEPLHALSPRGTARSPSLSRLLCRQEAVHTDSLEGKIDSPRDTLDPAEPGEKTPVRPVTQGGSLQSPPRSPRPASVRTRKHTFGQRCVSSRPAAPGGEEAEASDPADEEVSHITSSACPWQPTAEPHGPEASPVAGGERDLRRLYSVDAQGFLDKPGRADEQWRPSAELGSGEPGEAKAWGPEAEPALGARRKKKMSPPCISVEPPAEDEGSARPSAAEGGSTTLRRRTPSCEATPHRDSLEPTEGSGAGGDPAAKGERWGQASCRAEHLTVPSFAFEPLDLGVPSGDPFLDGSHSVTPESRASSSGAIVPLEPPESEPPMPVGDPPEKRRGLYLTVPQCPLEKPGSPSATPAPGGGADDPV
CYP2C19 act: human CYP2C19 activators, primary screen, biochemical, luminescence; activation factor at 5 µM; recombinant CYP2C19, luciferin-H EGE luminescence; active compounds read high; 0 = fully inhibited enzyme, 1 = untreated enzyme; 96,000 tested, under 10 active;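 active = activation factor of at least 2 at 5 µM in the primary screen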;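 also: 0 = wells with 2.5 mM tranylcypromine and 1 = vehicle-only wells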
* = called active by the depositor; x = not tested or not shown. A selection: hits, their analogues and other compounds. The true share with any hit is near 27%.

SMILES | CYP2C19 inh | CYP2C9 inhib | CYP2C9 activ | Cav32 inh | CYP2C19 act
O=C(NCC(c1cccnc1)N1CCN(c2ccc(F)cc2)CC1)c1ccc(F)cc1 (stereo unspecified) | 81.0* | 76.8* | 0.2 | -0.456 | 0.2
COc1ccc(N2CCN(CCCNC(=O)C3CCCN(S(=O)(=O)c4cnc[nH]4)C3)CC2)cc1 (stereo unspecified) | -19.4 | 2.5 | 1 | 0.627 | 1.2
Cc1ccc2nc(-c3ccc(NC(=O)C4CCCO4)cc3)[nH]c2c1 (stereo unspecified) | 61.9* | 54.0* | 0.5 | 0.268 | 0.4
CCn1c(COc2cccc(C)c2C)nnc1SCC(=O)N1CCN(c2ccc(OC)cc2)CC1 | 6.1 | -3.9 | 1 | 0.105 | 0.9
COc1ccc(C(NC(=O)c2ccc(-c3ccccc3)cc2)c2ccccc2)cc1 (stereo unspecified) | 8.8 | -0.5 | 1 | x | 0.9
Cc1ccc2nc(C3CCN(C(=O)c4ccco4)CC3)[nH]c2c1 | 6.2 | 26.3 | 0.7 | 0.244 | 0.9
C/C(N)=C(/C#N)C(=O)COC(=O)c1ccc(C)c(S(=O)(=O)N2CCCCC2)c1 | 81.2* | 62.3* | 0.4 | -0.444 | 0.2
CN(C)c1ccc(/C=N/N=C2/NC(=O)/C(=C/c3ccc([N+](=O)[O-])cc3)S2)cc1 | 6.9 | -19.0 | 1.2 | x | 0.9
CC1Cc2cc(-c3csc(NC(=O)Cc4ccccc4)n3)ccc2N1S(C)(=O)=O (stereo unspecified) | 25.1 | 58.1* | 0.4 | -2.08 | 0.7
COCCN(C(=O)CN1CCc2ccccc2C1)c1c(N)n(Cc2ccccc2)c(=O)[nH]c1=O | -18.2 | -3.9 | 1 | 0.0372 | 1.2
CN1C=CC2=C(C#N)C(N)C(C#N)(C#N)[C@H](c3ccccc3)[C@H]2C1 (stereo partly specified) | x | x | x | -0.00231 | x
COc1cc(C(=O)N2CCN(C(=O)COc3ccc4ccccc4c3)CC2)cc(OC)c1OC | 18.3 | 35.0 | 0.7 | 2.46 | 0.8
c1ccc(OCc2nn3c(-c4ccncc4)nnc3s2)cc1 | 99.2* | 79.5* | 0.2 | 0.689 | 0
CCOC(=O)Nc1ccc(S(=O)(=O)Nc2nc(C)cc(C)n2)cc1 | -3.2 | -22.6 | 1.2 | 0.0583 | 1
Cc1ccc(C(=O)C2=C(O)C(=O)N(CCCn3ccnc3)C2c2ccc(OC(C)C)cc2)o1 (stereo unspecified) | 20.2 | 56.8* | 0.4 | 0.025 | 0.8
O=C(c1ccc2c(c1)OCCO2)C1CCN(S(=O)(=O)c2ccc(F)cc2)CC1 | -4.4 | -7.5 | 1.1 | -1.2 | 1
COC(=O)[C@@H]1C[C@H]2CC[C@H](O)C[C@H]2N1Cc1ccc(C)s1 | x | x | x | 1.15 | x
CCOc1c(OC)cccc1C1CC(=O)Nc2cc3c(cc21)OCCO3 (stereo unspecified) | 93.9* | 69.7* | 0.3 | -0.594 | 0.1
C=CCNC(=O)c1c(-c2c(F)cccc2Cl)noc1C | 3.5 | 1.6 | 1 | 0.334 | 1
CC(C)c1cc(NCC2CCCO2)n2c(nc3ccccc32)c1C#N (stereo unspecified) | -0.3 | 73.4* | 0.3 | 0.993 | 1
Cc1cccc(OCCSc2nnc(-c3ccoc3C)n2C)c1 | 97.6* | 57.5* | 0.4 | 0.328 | 0
CCC(=O)N(Cc1cc(=O)[nH]c2ccccc12)c1cccc(C)c1 | 15.9 | 26.6 | 0.7 | -0.59 | 0.8
c1nc(N2CCNCC2)c2sc3nc(N4CCOCC4)c4c(c3c2n1)CCC4 | 15.1 | 29.8 | 0.7 | x | 0.8
Cn1nc(C(F)(F)F)c(C(=O)Nc2ccc(F)cc2F)c1Sc1ccc(C(F)(F)F)cc1 | 69.0* | 34.0 | 0.7 | 1.49 | 0.3
O=C(NC(O)C(=O)c1cccs1)c1cccnc1 (stereo unspecified) | -3.6 | -6.6 | 1.1 | 0.973 | 1
SMILES | CYP2C19 inh | CYP2C9 inhib | CYP2C9 activ | Cav32 inh | CYP2C19 act
O=C(NC1CCCCC1)N1CCC(c2nc3ccc(Cl)cc3[nH]2)CC1 | 28.8 | 43.9 | 0.6 | -0.281 | 0.7
COc1ccc(S(=O)(=O)NCCSc2ccc(Cl)cc2)cc1OC | x | x | x | -3.09 | x
CS(=O)(=O)Nc1ccccc1C(=O)N1CCN(c2ccccc2)CC1 | 71.0* | -0.7 | 1 | x | 0.3
CCCSc1nc(C)cc(C)c1C(N)=O | -23.9 | -12.3 | 1.1 | -0.666 | 1.2
Fc1ccccc1COc1ccc(/C=N/n2cnnc2)cc1 | 97.2* | 94.7* | 0.1 | 0.571 | 0
CC(C)(C)c1ccc(NC(=O)COC(=O)C2=COCCO2)cc1 | 25.4 | 45.6 | 0.5 | -0.0864 | 0.7
CCOC(=O)c1c(NC(=O)CSc2nnc(C)c(=O)[nH]2)sc2c1CCCC2 | 38.6 | 98.3* | 0 | -2.94 | 0.6
CCOc1ccc(N(C(=O)/C=C/C(=O)Nc2cc(C)on2)C(C(=O)NC2CCCC2)c2ccccc2C)cc1 (stereo unspecified) | 48.2 | 44.5 | 0.6 | -5.38* | 0.5
Cc1cccc(CCNC(=O)CCc2nc(-c3ccccc3F)no2)c1 | 91.5* | 82.2* | 0.2 | x | 0.1
NC(=O)CC[C@@H]1NC(=O)C(Cc2ccc(O)cc2)NC(=O)c2cc([N+](=O)[O-])cc(F)c2NCCC[C@@H](C(N)=O)NC1=O (stereo partly specified) | x | x | x | -0.107 | x
